These results are taken from PubChem BioAssay.

For assay [1], the system named is PRMT1 (protein arginine N-methyltransferase 1). Briefly: PRMT1 binders on small-molecule microarrays, primary screen, biochemical, small-molecule microarray, 635 nm fluorescence (AID 1088).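 Note: binding of Prmt1 protein to compounds spotted on small-molecule microarray slides.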 The following applies: small-molecule microarray binding, higher = more signal.
Assay [2] in a line: yeast growth modulation, basal conditions, primary screen, YJM789 clinical isolate, OD600, 24 h (AID 1089).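 Note: growth of clinical yeast isolate S. cerevisiae YJM 789 seeded 1000 cells per well; test concentration not given here.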 The following applies: S. cerevisiae YJM789 growth, higher = more signal, called active from +8 up or from −8 down.
Assay [3] in a line: fission yeast growth modulation, primary screen, strain 972, OD600, 24 h, no modulator (AID 1090).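 Note: basal condition with compound alone and no growth modifier present; test concentration not given here.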 The following applies: S. pombe 972 growth, higher = more signal, called active from +8 up or from −8 down.
The nature of assay [4]: S. cerevisiae growth modulation with rapamycin, primary screen, strain BY4716, OD600, 96 h (AID 1091). Note: test concentration not given here. The following applies: higher = more signal, called active from +8 up or from −8 down.
Assay [5] has as its target Torsin-1A-interacting protein 2 (Homo sapiens) (UniProt Q8NFQ8). The assay can be described thus: LULL1 binders on small-molecule microarray, primary screen, cell lysate, human LULL1 lysate, 635/667 nm fluorescence (AID 1092).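 Note: probe is lysate of COS7 cells overexpressing human LULL1; score merges per-feature 667 nm fluorescence with signal-to-noise.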 The following applies: hLULL1 lysate binding, 635 nm fluorescence, higher = more signal.
Assay [6] can be described thus: E. coli growth modulation, two-sided OD650, primary screen, E. coli filamentation project, strain DRC41, 24 h (AID 1093).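 Note: MC1000 strain lacking acrAB efflux and sulA so SOS filamentation is blocked; test concentration not given here.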 The following applies: OD650, 24 h, higher = more signal, called active from +8 up or from −8 down.
Assay [7] is described as follows: small-molecule microarray binders of probe aLefty2, primary screen, biochemical, biotinylated probe, 635/667 nm fluorescence (AID 1094).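 Note: score merges spot fluorescence near 667 nm with spot signal-to-noise ratio.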 The following applies: higher = more signal.
Assay [8] relates to Noggin (protein binding on small-molecule microarray). The assay can be described thus: Noggin binders on small-molecule microarray, primary screen, biochemical, 635/667 nm fluorescence (AID 1095).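 Note: score merges 667 nm feature fluorescence with signal to noise over triplicate slides.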 The following applies: 635 nm fluorescence, higher = more signal.
Assay [9] deals with Neurogenic locus notch homolog protein 3 (Homo sapiens) (UniProt Q9UM47). The assay can be described thus: NOTCH3 binders on small-molecule microarray, primary screen, biochemical, 635/667 nm fluorescence (AID 1096). The following applies: NOTCH3 binding, 635 nm fluorescence, higher = more signal.
Neurogenic locus notch homolog protein 3 (Homo sapiens), sequence (Q9UM47 whole entry, looked up): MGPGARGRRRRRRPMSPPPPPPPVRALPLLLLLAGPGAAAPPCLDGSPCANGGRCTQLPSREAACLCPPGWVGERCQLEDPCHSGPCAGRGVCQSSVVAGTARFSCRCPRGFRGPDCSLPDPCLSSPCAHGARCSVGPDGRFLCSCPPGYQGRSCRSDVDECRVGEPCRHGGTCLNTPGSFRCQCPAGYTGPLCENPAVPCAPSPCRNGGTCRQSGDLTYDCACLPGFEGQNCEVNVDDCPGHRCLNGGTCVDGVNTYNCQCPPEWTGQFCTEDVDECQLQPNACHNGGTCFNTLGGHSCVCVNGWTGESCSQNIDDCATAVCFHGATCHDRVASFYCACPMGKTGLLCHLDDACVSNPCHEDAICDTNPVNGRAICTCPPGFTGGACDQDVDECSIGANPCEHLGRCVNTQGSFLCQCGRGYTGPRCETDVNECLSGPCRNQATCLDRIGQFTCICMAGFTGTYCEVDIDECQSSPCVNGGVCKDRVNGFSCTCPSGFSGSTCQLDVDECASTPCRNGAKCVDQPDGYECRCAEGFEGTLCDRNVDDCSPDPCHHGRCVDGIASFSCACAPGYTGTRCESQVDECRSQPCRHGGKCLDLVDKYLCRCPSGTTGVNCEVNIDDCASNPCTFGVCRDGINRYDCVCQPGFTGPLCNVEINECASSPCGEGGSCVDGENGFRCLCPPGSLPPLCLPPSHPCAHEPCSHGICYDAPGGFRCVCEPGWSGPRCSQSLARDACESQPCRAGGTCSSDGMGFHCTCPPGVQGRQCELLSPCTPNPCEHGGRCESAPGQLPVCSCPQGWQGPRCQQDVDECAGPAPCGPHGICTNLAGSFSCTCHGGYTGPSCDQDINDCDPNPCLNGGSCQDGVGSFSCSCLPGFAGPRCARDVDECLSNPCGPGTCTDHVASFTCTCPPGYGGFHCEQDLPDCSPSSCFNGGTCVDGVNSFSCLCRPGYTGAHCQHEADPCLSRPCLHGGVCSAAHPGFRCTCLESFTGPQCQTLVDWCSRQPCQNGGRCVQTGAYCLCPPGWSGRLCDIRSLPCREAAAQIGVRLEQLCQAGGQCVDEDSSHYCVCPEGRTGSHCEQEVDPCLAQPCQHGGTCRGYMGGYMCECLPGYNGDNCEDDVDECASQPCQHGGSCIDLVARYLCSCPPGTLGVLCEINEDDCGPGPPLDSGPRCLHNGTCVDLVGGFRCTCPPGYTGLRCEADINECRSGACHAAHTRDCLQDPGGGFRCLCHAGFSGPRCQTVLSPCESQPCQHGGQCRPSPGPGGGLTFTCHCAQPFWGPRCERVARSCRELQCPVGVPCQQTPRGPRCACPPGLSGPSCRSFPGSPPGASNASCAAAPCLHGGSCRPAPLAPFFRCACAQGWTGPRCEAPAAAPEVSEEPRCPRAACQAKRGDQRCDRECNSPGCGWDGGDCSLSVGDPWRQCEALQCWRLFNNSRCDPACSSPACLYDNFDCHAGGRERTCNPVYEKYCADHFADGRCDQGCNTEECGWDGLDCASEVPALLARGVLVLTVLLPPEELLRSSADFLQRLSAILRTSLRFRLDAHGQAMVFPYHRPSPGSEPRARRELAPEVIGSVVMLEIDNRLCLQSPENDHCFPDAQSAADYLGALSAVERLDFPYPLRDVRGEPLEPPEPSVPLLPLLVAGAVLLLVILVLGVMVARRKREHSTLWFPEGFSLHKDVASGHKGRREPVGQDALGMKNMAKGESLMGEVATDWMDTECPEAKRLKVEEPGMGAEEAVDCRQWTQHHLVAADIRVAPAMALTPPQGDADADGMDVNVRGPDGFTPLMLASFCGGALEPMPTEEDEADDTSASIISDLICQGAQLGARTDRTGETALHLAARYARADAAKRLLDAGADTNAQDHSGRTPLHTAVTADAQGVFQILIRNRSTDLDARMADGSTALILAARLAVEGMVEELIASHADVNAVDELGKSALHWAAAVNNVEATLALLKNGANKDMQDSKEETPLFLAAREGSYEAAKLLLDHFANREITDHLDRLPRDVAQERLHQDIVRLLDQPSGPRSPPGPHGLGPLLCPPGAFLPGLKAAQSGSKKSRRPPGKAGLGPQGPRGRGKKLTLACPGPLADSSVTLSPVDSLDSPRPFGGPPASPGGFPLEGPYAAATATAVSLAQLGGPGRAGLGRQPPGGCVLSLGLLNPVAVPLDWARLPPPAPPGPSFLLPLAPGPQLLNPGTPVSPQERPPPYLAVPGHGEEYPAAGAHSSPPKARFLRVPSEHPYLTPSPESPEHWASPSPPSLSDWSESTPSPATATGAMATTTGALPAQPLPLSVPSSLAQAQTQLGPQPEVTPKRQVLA
Assay [10] is described as follows: small-molecule microarray binders of probe aEGFR, primary screen, biochemical, biotinylated probe, 635/667 nm fluorescence (AID 1097).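 Note: probe is a biotinylated anti-EGFR antibody binding compounds printed on slides; score combines fluorescence near 667 nm and signal to noise of each spot.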 The following applies: higher = more signal.
For assay [11], the system named is Plasmodium falciparum Sir2 (PF13_0152, Sir2A). Briefly: pfSir2 binders on small-molecule microarrays, primary screen, biochemical, small-molecule microarray, 635 nm fluorescence (AID 1098).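 Note: score merges spot fluorescence intensity with its signal-to-noise ratio.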 The following applies: small-molecule microarray binding, fluorescence 635 nm; higher = more signal.
Assay [12] can be described thus: small-molecule microarray binders of probe aDKK1, primary screen, biochemical, biotinylated probe, 635/667 nm fluorescence (AID 1099).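 Note: score merges 667nm spot fluorescence with signal to noise across triplicate slides; reference of the scale not given here.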 The following applies: higher = more signal.
Assay [13] in a line: small-molecule microarray binders of probe aCHRDL2, primary screen, biochemical, biotinylated probe, 635/667 nm fluorescence (AID 1100). The following applies: higher = more signal.
Assay [14] can be described thus: splicing luciferase reporter signal modulators, primary screen, spliceosome inhibition project, cell-based, HEK293, splice +/- reporter (AID 1101).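 Note: HEK293 cells carrying a splicing-competent luciferase reporter gene; test concentration not given here.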 The following applies: luminescence, 24 h, higher = more signal, called active from +8 up or from −8 down. For orientation: Reporter assays use an easily measured gene product as a stand-in for the process of interest.
In assay [15] the target is Fibroblast growth factor 10 (Homo sapiens) (UniProt O15520). Briefly: FGF10 binders on small-molecule microarrays, primary screen, biochemical, small-molecule microarray, 635 nm fluorescence (AID 1102). The following applies: FGF10 binding, fluorescence 635 nm, higher = more signal.
Fibroblast growth factor 10 (Homo sapiens), sequence (O15520 whole entry, looked up): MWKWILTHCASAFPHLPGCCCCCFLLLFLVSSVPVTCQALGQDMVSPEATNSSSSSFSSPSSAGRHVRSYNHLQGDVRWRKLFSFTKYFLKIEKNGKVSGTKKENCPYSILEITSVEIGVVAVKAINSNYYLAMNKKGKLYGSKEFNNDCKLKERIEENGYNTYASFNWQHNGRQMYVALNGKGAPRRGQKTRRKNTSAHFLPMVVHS
Assay [16] relates to glycogen synthase kinase-3 (GSK3A per assay name; protocol says GSK3B). The assay can be described thus: GSK3 binders on small-molecule microarrays, primary screen, biochemical, small-molecule microarray, 635 nm fluorescence, GSK3A (AID 1103). Note: the record names both GSK3A and GSK3B. The following applies: small-molecule microarray binding, fluorescence 635 nm; higher = more signal.
Assay [17] has as its target Epidermal growth factor receptor (Homo sapiens) (UniProt P00533). The assay can be described thus: EGFR binders on small-molecule microarrays, primary screen, biochemical, small-molecule microarray, 635 nm fluorescence (AID 1104).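 Note: score merges 667 nm emission intensity with spot signal to noise over triplicate slides.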 The following applies: EGFR binding, higher = more signal.
The target of assay [18] is Follistatin-related protein 3 (Homo sapiens) (UniProt O95633). Briefly: FSTL3 binders on small-molecule microarrays, primary screen, biochemical, small-molecule microarray, 635 nm fluorescence (AID 1105).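 Note: score merges emission near 667 nm and signal to noise per printed spot across three slides.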 The following applies: FSTL3 binding, higher = more signal.
Follistatin-related protein 3 (Homo sapiens), sequence (O95633 whole entry, looked up): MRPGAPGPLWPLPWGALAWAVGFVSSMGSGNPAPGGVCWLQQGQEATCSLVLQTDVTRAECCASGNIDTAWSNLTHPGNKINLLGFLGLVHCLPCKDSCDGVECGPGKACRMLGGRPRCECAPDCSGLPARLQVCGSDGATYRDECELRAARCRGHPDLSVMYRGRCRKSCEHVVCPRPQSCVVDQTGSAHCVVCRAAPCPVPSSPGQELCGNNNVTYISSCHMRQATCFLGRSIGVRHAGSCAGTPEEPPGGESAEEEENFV
For assay [19], the target named is Dickkopf-related protein 1 (Homo sapiens) (UniProt O94907). Briefly: DKK1 binders on small-molecule microarrays, primary screen, biochemical, small-molecule microarray, 635 nm fluorescence scan (AID 1106).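 Note: score merges emission near 667 nm with signal to noise over three replicate slides.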 The following applies: DKK1 binding, higher = more signal.
Dickkopf-related protein 1 (Homo sapiens), sequence (O94907 whole entry, looked up): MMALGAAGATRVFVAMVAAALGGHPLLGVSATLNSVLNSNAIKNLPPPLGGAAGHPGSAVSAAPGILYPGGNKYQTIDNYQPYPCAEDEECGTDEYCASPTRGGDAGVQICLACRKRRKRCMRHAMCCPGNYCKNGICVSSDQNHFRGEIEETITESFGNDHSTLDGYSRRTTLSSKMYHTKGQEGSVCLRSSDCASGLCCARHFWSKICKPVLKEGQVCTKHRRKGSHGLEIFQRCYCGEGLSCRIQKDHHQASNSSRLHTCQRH
Assay [20] relates to Inhibin beta A chain (activin A). The assay can be described thus: INHBA (activin A) binders on microarrays, primary screen, biochemical, small-molecule microarray, 635 nm fluorescence scan (AID 1107).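 Note: mouse activin A protein probed at 4.33 µg/mL on printed slides; score merges bound-protein fluorescence near 667 nm with spot signal-to-noise.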 The following applies: small-molecule microarray binding, higher = more signal.

Active and inactive are the calls of the source.

Torsin-1A-interacting protein 2 (Homo sapiens), sequence (Q8NFQ8 whole entry, looked up): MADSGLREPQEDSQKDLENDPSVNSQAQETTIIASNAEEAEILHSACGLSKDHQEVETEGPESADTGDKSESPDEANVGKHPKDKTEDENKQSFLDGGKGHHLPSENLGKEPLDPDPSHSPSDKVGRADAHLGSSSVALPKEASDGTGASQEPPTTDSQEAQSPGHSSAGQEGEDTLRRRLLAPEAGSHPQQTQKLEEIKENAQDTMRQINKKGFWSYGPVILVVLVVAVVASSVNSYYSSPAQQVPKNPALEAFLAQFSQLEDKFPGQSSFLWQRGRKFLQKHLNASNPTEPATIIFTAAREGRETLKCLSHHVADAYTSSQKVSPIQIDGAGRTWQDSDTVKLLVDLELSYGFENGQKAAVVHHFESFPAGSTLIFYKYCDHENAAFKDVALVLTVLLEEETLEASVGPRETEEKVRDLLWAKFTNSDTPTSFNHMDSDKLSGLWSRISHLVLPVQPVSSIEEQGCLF
Epidermal growth factor receptor (Homo sapiens), sequence (P00533 whole entry, looked up): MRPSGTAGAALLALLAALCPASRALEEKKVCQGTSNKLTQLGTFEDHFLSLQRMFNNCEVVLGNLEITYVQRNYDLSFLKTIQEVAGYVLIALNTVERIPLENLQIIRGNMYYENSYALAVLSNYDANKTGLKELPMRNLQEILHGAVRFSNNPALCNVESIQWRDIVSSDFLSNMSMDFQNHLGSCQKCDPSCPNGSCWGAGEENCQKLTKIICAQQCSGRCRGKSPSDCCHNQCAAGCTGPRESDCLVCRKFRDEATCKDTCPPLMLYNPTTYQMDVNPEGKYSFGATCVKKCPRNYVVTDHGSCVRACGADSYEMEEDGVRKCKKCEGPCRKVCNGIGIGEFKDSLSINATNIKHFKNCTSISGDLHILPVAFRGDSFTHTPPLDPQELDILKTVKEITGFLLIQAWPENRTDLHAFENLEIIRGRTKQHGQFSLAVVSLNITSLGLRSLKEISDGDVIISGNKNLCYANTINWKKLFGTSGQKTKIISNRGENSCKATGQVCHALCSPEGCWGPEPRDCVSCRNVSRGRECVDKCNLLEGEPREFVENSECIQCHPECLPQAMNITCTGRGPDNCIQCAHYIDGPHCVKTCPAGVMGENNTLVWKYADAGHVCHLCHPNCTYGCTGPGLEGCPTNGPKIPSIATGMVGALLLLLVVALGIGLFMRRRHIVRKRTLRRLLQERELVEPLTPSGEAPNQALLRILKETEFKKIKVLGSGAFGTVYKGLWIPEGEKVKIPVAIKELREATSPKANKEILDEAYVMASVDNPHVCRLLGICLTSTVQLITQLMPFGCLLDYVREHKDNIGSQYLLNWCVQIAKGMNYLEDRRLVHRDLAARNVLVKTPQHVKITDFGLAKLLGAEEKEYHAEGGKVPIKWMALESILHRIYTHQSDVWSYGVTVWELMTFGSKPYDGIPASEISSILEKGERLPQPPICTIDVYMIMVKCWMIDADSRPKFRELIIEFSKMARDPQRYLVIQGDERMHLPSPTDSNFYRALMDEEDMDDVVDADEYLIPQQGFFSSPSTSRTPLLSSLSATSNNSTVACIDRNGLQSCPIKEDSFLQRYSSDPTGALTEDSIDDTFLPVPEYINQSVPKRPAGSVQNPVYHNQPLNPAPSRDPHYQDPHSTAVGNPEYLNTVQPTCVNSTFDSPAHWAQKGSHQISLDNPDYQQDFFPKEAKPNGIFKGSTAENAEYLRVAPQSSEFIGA

As for `COc1ccc([Si](C)(C)[C@@H]2[C@@H](CC(=O)N(CCO)Cc3ccccc3)O[C@]3(C(=O)N(c4ccccc4)c4ccccc43)[C@H]2C)cc1`, the composite z-score is 1.56 in assay [1]; 2.26 in assay [5]; -0.0722 in [7]; 1.26 in [8]; 1.1 in assay [9]; -0.0512 in [10]. The composite z-score in assay [11] is 0.908; in assay [12], -0.262; in assay [13] it was -0.426; in [15], 0.766; in assay [16] it was 0.629; in [17], 0.954. Besides, the figures for the composite z-score in assay [18], in assay [19] and in assay [20] were 1.21, 0.95 and 0.872, respectively. Further, the z-score in assay [2] was -0.14 (inactive); in [3], 0.001 (inactive); in assay [4] it was 0.842 (inactive); in assay [6], 1.01 (inactive); in assay [14], -2.14 (inactive).
For `O=C(NCc1ccccc1)[C@@H]1c2ccccc2C(=O)N(Cc2ccccc2C(F)(F)F)[C@H]1c1ccc(CO)cc1`, the composite z-score in assay [1] is 1.45; in assay [5] it was 1.83; in assay [7] it was -0.179; in assay [8] it was -0.483; in assay [9], -0.0406; in assay [10], -0.212. Also, the composite z-score in assay [11] is 1.61; in [12] it was -0.299; in assay [13] it was 0.752; in assay [15], 0.112; in [16], -0.076; in [17] it was -0.406. The composite z-score in [18] is -0.45; in [19] it was -1.09; in [20] it was 0.212. The z-score in [2] was 0.397 (inactive); in assay [3], 0.234 (inactive); in assay [4], -0.0066 (inactive); in [6], 0.479 (inactive); in assay [14], -0.452 (inactive).
`CO[C@H]1O[C@H](CO)[C@@H](OC(=O)Nc2ccc3c(c2)OCO3)[C@H](OC(=O)c2cc3ccccc3[nH]2)[C@H]1OC(=O)c1cc2ccccc2[nH]1`: the composite z-score is 0.391 in assay [1]; -0.33 in assay [5]; 0.0204 in assay [7]; 0.111 in [8]; 0.123 in assay [9]; -0.0828 in assay [10]. Further, the composite z-score in assay [11] was 0.787; in assay [12], -0.0268; in assay [13], -0.161; in assay [15], 0.247; in assay [16] it was -0.0406; in [17], -0.194. For the same compound, the composite z-score in [18] was found to be 0.238; in [19], 0.283; in assay [20], 1.46. In addition, the z-score in assay [2] was -2.1 (inactive); in assay [3], -0.908 (inactive); in [4], 0.489 (inactive); in assay [6] it was 0.382 (inactive); in assay [14] it was -1.87 (inactive).
With `CCOC(=O)C[C@H]1[C@H](OC(=O)c2ccc(C(=O)c3ccccc3)cc2)[C@@H](NC(=O)Cc2ccc(OC)cc2)c2cc(OCCCO)ccc2N1C(=O)c1ccccc1`, the composite z-score in assay [1] is 0.139; in assay [5], 1.19; in assay [7], 0.0759; in assay [8] it was 0.359; in assay [9] it was -0.0979; in [10] it was -0.0219. The composite z-score in assay [11] is -0.186; in [12], 0.0467; in [13] it was 0.521; in assay [15], 0.281; in [16], -0.0732; in assay [17], 0.12. In addition, the composite z-score in [18] is -0.0059; in assay [19] it was 0.0251; in assay [20], 0.643. The z-score was -0.12 (inactive) in [2]; 0.169 (inactive) in assay [3]; -0.378 (inactive) in assay [4]; -0.978 (inactive) in assay [6]; -0.449 (inactive) in [14].
